In the supplement of paper PMC6555819:

Tests used:
Assay in all cases: PBM binding z-score (relative to random genomic background probes); higher = stronger binding; sequences stand for … in GC…GCGATTGACAGCGTAGAATGAAGG
[1] = tested on: PPARg:RXRa IVT, anti-PPARg (NR concentration 270 nM, RXRa partner concentration 90 nM)
Method in brief: (§1)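 Each nuclear receptor dimer, without ligand, was incubated for 1 h on custom Agilent 4×180K protein-binding microarrays. Binding was detected with antibodies against each partner (one per run), and scanned fluorescence was regression-normalized. The binding z-scores are referenced to random human genomic background probes.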

[2] = tested on: PPARg DBDmut:RXRa IVT, anti-PPARg (DBD mutation: PPARg1 K132A/R137A, NR concentration 270 nM, RXRa partner concentration 90 nM)
Method in brief: as §1

[3] = tested on: PPARg DBDmut IVT, anti-PPARg (DBD mutation: PPARg1 K132A/R137A, NR concentration 270 nM)
Method in brief: as §1

[4] = tested on: PPARg homodimer (NR concentration 180 nM)
Method in brief: as §1

[5] = tested on: PXR:RXRa (NR concentration 270 nM, RXRa partner concentration 90 nM)
Method in brief: as §1

[6] = tested on: PXR homodimer (NR concentration 270 nM)
Method in brief: as §1

[7] = tested on: RARa:RXR (NR concentration 270 nM, RXRa partner concentration 90 nM)
Method in brief: as §1

[8] = tested on: RARa homodimer (NR concentration 270 nM)
Method in brief: as §1

[9] = tested on: RARb homodimer (NR concentration 270 nM)
Method in brief: as §1

[10] = tested on: RARb:RXRa (NR concentration 270 nM, RXRa partner concentration 90 nM)
Method in brief: as §1

Row | Sequence | PBM binding z-score [1] | PBM binding z-score [2] | PBM binding z-score [3] | PBM binding z-score [4] | PBM binding z-score [5] | PBM binding z-score [6] | PBM binding z-score [7] | PBM binding z-score [8] | PBM binding z-score [9] | PBM binding z-score [10]
1 | CGTCCAAGGTCATAGGAGGTCAATGAAGACAGAT | 5.13 | 0.774 | 0.632 | 4.29 | 7.13 | 6.06 | 6.16 | 1.49 | 5.71 | –
2 | ATCGAAAGGTCGAAGGTGCGTATACCCACCCGAA | 1.39 | 0.552 | 0.658 | 0.794 | 2.17 | -0.19 | 3.01 | 0.303 | 2.42 | 3.68
3 | AGTCAAAGTTCATCTAGGTAACATAAGATATGCT | 3.9 | 1.75 | 1.67 | 2.88 | 5.28 | 6.9 | 4.2 | 1.96 | 3.71 | 4.94
4 | ATCGAAAGGTCGTGAGGTAAGTATACAGAAAGGC | 2.1 | 1.96 | 0.952 | 2.1 | 3.42 | 0.535 | 4.43 | 1.16 | 2.76 | 3.99
5 | AGTCAAACTTCAGGACGAGGTAACGTAAAGCACG | 0.278 | 0.625 | 0.0207 | 0.24 | -0.409 | -0.112 | 0.165 | 0.202 | 0.304 | 0.545
6 | TCTAGTTGGTCTAAGGTCACACACTCGAAATGCG | 3.51 | 1.67 | 1.64 | 4.05 | 4.79 | 2.22 | 5.04 | 2.5 | 4.29 | 3.76
7 | ATCGAAAGGTCGACGCGGTGAGTATACACCGTTT | 1.36 | 0.788 | 0.177 | 1.39 | 2.07 | -0.368 | 3 | 0.192 | 2.45 | 3.72
8 | ATCGAAAGGTCTAAGGTGAGTATACCCACCCGAA | 1.2 | 0.696 | 0.446 | 0.384 | 0.515 | 0.247 | 1.35 | 0.59 | 1.08 | 1.53
9 | AGAATGAGGTTACCAAAGTTCAGGGAAACGCTTG | 4.09 | 0.616 | 0.161 | 1.31 | 6.02 | 3.03 | 3.93 | 0.38 | 3.93 | 3.81
10 | CACACTAGGTCACAGAGGTCAAAGTCCGTGCGTA | 8.44 | 0.528 | 2.16 | 4.86 | 6.73 | 12 | 7.59 | 3.69 | 5.86 | 5.36
11 | TTGCCAAGGTGAAAGGTCGTTGATGCACGCCTTG | 4.55 | -0.0211 | -0.745 | 1.54 | 4 | -0.137 | 5.68 | -0.379 | 2.56 | 3.06
12 | CGTCCAAGGTCATAGGGGGTCAGTGAAGACAGAT | 5.56 | 5.09 | 6.03 | 6.75 | 6.98 | 6.58 | 7.02 | 4.01 | 5.51 | 5.56
